Measurements from PubChem BioAssay (NCATS).
Records with an inconclusive call do not appear. Where a call stands in place of a potency, no number is given. The source made the active and inactive calls. The call rests on the fitted dose curve; in most records, active means well fitted curve in the direction sought with a large enough effect; inconclusive means small, poorly fitted or top-dose-only effect, or another doubt; inactive means no such curve, though single readings can be large; an effect the other way counts as inactive or inconclusive.

Experiments:
[1] = target: Ubiquitin carboxyl-terminal hydrolase 1 (Homo sapiens) (UniProt O94782); assay: Inhibitors of USP1/UAF1: Pilot qHTS (AID 504865); conditions: purified USP1/UAF1, Ub-rhodamine cleavage fluorescence; series mostly up to 114 µM;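 further: rhodamine fluorescence freed from ubiquitin-rhodamine substrate followed over time; top concentration of the series differs between compounds; nearly all actives have a fitted effect of over 35% in size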
Procedure, shortened: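 Deubiquitinase activity followed as kinetic rhodamine fluorescence release from 150 nM Ub-Rho. 1 nM USP1/UAF1 with compound, after 15 min room-temperature preincubation, in HEPES pH 7.8 buffer containing TCEP, EDTA, BSA and Tween-20.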

[2] = S16 Schwann cell PMP22 intronic element firefly luciferase assay (AID 624032); conditions: S16 rat Schwann cells, PMP22 element FLuc, 24 h; series mostly up to 57.5 µM; further: nearly all actives have a fitted effect of over 30% in size
Procedure, shortened: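 Rat S16 Schwann cells stably carrying a PMP22 intronic element-driven Fluc reporter were seeded overnight, then exposed to compounds for 24 h at 37 °C. Luminescence was normalized to PTC124 (positive control) and DMSO (0% activity).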

3D7 = assay: qHTS profiling for inhibitors of Plasmodium falciparum proliferation (AID 504749); further: nearly all actives have a fitted effect of over 60% in size; further: potency means the concentration at half of the fitted maximal effect; conditions: P. falciparum in erythrocytes, SYBR Green DNA, 72 h; series mostly up to 28.7 µM
Procedure, shortened: (§1)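 Fluorescence of SYBR Green-bound parasite DNA, read at 485/535 nm, served as the growth measure. Infected erythrocytes were cultured with compound 72 h; artemisinin (0.29 uM) and DMSO wells defined the normalization range.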

CP215 = assay: as above; conditions: P. falciparum in erythrocytes, SYBR Green DNA, 72 h; series mostly up to 28.7 µM
Procedure, shortened: as §1

CP217 = assay: as above; conditions: P. falciparum in erythrocytes, SYBR Green DNA, 72 h; series mostly up to 28.7 µM
Procedure, shortened: as §1

CP250 = assay: as above; conditions: P. falciparum in erythrocytes, SYBR Green DNA, 72 h; series mostly up to 28.7 µM
Procedure, shortened: as §1

CP256 = assay: as above; conditions: P. falciparum in erythrocytes, SYBR Green DNA, 72 h; series mostly up to 28.7 µM
Procedure, shortened: as §1

CP260 = assay: as above; conditions: P. falciparum in erythrocytes, SYBR Green DNA, 72 h; series mostly up to 28.7 µM
Procedure, shortened: as §1

CP286 = assay: as above; conditions: P. falciparum in erythrocytes, SYBR Green DNA, 72 h; series mostly up to 28.7 µM
Procedure, shortened: as §1

CP291 = assay: as above; conditions: P. falciparum in erythrocytes, SYBR Green DNA, 72 h; series mostly up to 28.7 µM
Procedure, shortened: as §1

CP315 = assay: as above; conditions: P. falciparum in erythrocytes, SYBR Green DNA, 72 h; series mostly up to 28.7 µM
Procedure, shortened: as §1

CP335 = assay: as above; conditions: P. falciparum in erythrocytes, SYBR Green DNA, 72 h; series mostly up to 28.7 µM
Procedure, shortened: as §1

DIV14 = assay: as above; conditions: P. falciparum in erythrocytes, SYBR Green DNA, 72 h; series mostly up to 28.7 µM
Procedure, shortened: as §1

DIV17 = assay: as above; conditions: P. falciparum in erythrocytes, SYBR Green DNA, 72 h; series mostly up to 28.7 µM
Procedure, shortened: as §1

FAB9 = assay: as above; conditions: P. falciparum in erythrocytes, SYBR Green DNA, 72 h; series mostly up to 28.7 µM
Procedure, shortened: as §1

GB4 = assay: as above; conditions: P. falciparum in erythrocytes, SYBR Green DNA, 72 h; series mostly up to 28.7 µM
Procedure, shortened: as §1

JCK = assay: as above; conditions: P. falciparum in erythrocytes, SYBR Green DNA, 72 h; series mostly up to 28.7 µM
Procedure, shortened: as §1

N140 = assay: as above; conditions: P. falciparum in erythrocytes, SYBR Green DNA, 72 h; series mostly up to 28.7 µM
Procedure, shortened: as §1

TAB165 = assay: as above; conditions: P. falciparum in erythrocytes, SYBR Green DNA, 72 h; series mostly up to 28.7 µM
Procedure, shortened: as §1

[3] = target: Luciferin 4-monooxygenase (Photinus pyralis) (UniProt P08659); assay: Biochemical firefly luciferase enzyme assay for NPC (AID 624030);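 further: purified P. pyralis luciferase at 10 nM with luciferin and ATP substrate; nearly all actives have a fitted effect of over 70% in size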; conditions: purified P. pyralis luciferase, luminescence, 5 min; series mostly up to 58.6 µM
Procedure, shortened: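 Counter-screen for direct inhibition of the luciferase enzyme by approved-drug library compounds, run at 10 nM enzyme in 50 mM Tris acetate (final). Luminescence was read within 5 min of enzyme-buffer addition and normalized to PTC124 versus DMSO (0%).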

Chain of Ubiquitin carboxyl-terminal hydrolase 1 (Homo sapiens) (O94782 whole entry, looked up): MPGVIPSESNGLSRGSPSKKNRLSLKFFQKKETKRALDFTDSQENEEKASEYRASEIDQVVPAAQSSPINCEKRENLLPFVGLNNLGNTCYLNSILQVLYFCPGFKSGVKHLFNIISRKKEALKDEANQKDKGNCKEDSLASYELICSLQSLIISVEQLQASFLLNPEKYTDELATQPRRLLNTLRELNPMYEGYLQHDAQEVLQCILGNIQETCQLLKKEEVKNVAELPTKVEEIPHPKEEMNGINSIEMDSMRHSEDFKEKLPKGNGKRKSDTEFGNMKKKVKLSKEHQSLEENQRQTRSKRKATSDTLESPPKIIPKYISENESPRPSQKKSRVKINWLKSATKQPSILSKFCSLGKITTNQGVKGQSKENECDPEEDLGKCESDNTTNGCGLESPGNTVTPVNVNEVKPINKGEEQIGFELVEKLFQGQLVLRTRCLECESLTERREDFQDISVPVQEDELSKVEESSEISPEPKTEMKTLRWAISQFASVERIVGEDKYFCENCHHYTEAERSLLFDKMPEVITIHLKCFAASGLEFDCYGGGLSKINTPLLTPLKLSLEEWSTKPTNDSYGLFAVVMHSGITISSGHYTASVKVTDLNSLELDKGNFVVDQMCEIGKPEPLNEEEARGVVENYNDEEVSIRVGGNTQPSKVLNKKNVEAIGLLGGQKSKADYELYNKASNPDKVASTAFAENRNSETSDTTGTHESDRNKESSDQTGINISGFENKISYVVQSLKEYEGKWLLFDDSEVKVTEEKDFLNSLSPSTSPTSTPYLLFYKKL
Chain of Luciferin 4-monooxygenase (Photinus pyralis) (P08659 whole entry, looked up): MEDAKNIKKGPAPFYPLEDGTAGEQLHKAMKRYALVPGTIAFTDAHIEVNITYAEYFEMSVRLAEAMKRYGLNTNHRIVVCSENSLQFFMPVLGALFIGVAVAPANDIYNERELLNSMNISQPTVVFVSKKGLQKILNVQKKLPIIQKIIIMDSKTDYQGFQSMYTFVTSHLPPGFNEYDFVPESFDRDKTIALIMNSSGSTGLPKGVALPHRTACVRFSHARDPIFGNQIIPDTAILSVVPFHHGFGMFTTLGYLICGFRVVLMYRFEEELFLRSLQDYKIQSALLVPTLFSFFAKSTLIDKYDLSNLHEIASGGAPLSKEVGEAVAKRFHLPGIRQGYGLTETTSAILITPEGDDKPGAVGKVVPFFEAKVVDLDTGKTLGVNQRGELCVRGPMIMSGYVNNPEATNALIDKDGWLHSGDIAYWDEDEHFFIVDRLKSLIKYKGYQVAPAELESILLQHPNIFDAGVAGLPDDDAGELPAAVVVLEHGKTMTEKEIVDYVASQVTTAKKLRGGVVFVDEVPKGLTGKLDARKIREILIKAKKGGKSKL

## N[C@@H](Cc1ccccc1)C(=O)O
[1]
  Potency: inactive
[2]
  Potency: inactive
3D7
  Potency: inactive
CP215
  Potency: inactive
CP217
  Potency: inactive
CP250
  Potency: inactive
CP256
  Potency: inactive
CP260
  Potency: inactive
CP286
  Potency: inactive
CP291
  Potency: inactive
CP315
  Potency: inactive
CP335
  Potency: inactive
DIV14
  Potency: inactive
DIV17
  Potency: inactive
FAB9
  Potency: inactive
GB4
  Potency: inactive
JCK
  Potency: inactive
N140
  Potency: inactive
TAB165
  Potency: inactive

## O=C(O)[C@@H](S)[C@H](S)C(=O)O
[3]
  outcome: inactive
3D7
  Potency: 8.91 µM (active)
CP215
  Potency: 9.53 µM (active)
CP217
  Potency: 6.31 µM (active)
CP250
  Potency: 7.08 µM (active)
CP256
  Potency: 7.94 µM (active)
CP260
  Potency: 5.01 µM (active)
CP286
  Potency: 7.08 µM (active)
CP291
  Potency: 12 µM (active)
CP315
  Potency: 15.1 µM (active)
CP335
  Potency: 6.75 µM (active)
DIV14
  Potency: 8.49 µM (active)
DIV17
  Potency: 13.5 µM (active)
FAB9
  Potency: 11.2 µM (active)
GB4
  Potency: 13.5 µM (active)
JCK
  Potency: 11.2 µM (active)
N140
  Potency: 7.94 µM (active)
TAB165
  Potency: 11.2 µM (active)

## O=C(O)[C@@H](O)[C@@H](O)[C@H](O)[C@H](O)CO
[1]
  Potency: inactive
[3]
  outcome: inactive
[2]
  Potency: inactive
